Data taken from PubChem BioAssay (Tox21).
Where “and” joins values, the source holds several entries; their conditions need not be identical. Equal entries are not always repeated. Records with an inconclusive call do not appear. Where a call stands in place of a potency, no number is given. More than one record can exist for a structure, and the calls need not agree. Calls of active or inactive are those of the source. The call rests on the fitted dose curve; in most records, active means well fitted curve in the direction sought with a large enough effect in the repeat runs; inconclusive means weak or mixed curves; inactive means no such curve, though single readings can be large; an effect the other way counts as inactive or inconclusive.

Experiments:
[1] = Caspase-3/7 induction in HepG2 cells by small molecules, qHTS assay (AID 1346978); further: nearly all actives have a fitted effect of over 15% in size
How it was run: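 Caspase-3/7 induction was measured by Caspase-Glo 3/7 luminescence (30 min, room temperature) after a 17 hr compound exposure of wild-type HepG2 cells seeded at 2,000 per well and pre-incubated 5 hr.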

[2] = Caspase-3/7 induction in CHO-K1 cells by small molecules, qHTS cell viability counter screen (AID 1346979); further: nearly all actives have a fitted effect of over 35% in size; further: potency means the concentration at half of the fitted maximal effect
How it was run: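 Viability readout by fluorescence (CellTiter-Fluor) on wild-type CHO-K1 cells exposed for 16hr at 37C and 5% CO2 to compounds delivered in DMSO; reagent incubated 1hr before reading.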

[3] = Caspase-3/7 induction in CHO-K1 cells by small molecules, qHTS assay (AID 1346980); further: nearly all actives have a fitted effect of over 15% in size
How it was run: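 Luminescent Caspase-Glo 3/7 read (30min, room temperature) quantified apoptosis induction. Cells were wild-type CHO-K1, treated with compound for 17hr at 37 C and 5% CO2.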

[4] = Caspase-3/7 induction in HepG2 cells by small molecules, qHTS cell viability counter screen (AID 1346981); further: nearly all actives have a fitted effect of over 30% in size; further: potency means the concentration at half of the fitted maximal effect
How it was run: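 CellTiter-Fluor fluorescence measured viability in the same wells used for Caspase-Glo 3/7. HepG2 (wild type) at 2,000 cells/well were pre-incubated 5 hr, dosed, and given reagent at 16 hr, with 1 hr further at 37C.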

[5] = biological target: Nuclear receptor subfamily 1 group I member 2 (Homo sapiens) (UniProt O75469); assay: Human pregnane X receptor (PXR) small molecule agonists, qHTS assay (AID 1346982); further: nearly all actives have a fitted effect of over 35% in size; further: potency means the concentration at half of the fitted maximal effect
Sequence of Nuclear receptor subfamily 1 group I member 2 (Homo sapiens) (O75469 whole entry, looked up): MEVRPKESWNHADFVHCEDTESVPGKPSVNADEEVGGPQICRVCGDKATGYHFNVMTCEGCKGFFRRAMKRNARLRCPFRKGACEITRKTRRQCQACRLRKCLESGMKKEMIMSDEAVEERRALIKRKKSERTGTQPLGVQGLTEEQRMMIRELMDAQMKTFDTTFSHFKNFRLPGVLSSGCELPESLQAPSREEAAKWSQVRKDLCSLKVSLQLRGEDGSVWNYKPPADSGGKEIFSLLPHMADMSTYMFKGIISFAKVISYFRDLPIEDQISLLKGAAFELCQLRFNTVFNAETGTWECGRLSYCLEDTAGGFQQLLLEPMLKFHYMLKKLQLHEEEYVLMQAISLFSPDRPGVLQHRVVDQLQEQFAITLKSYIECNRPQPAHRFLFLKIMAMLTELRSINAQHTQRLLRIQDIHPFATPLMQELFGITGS
How it was run: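 Agonist mode: luminescence from ONE-Glo after 24 h compound exposure at 37C in HepG2 cells carrying hPXR-responsive CYP3A4 luciferase, plated in charcoal-stripped serum medium 5 h beforehand.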

[6] = biological target: Cytochrome P450 2D6 (Homo sapiens) (UniProt P10635); assay: Cytochrome P450 Family 2 Subfamily D Member 6 (CYP2D6) small molecule antagonists: luciferase reporter qHTS assay (AID 1671196); further: nearly all actives have a fitted effect of over 50% in size; further: potency means the concentration at half of the fitted maximal effect
Sequence of Cytochrome P450 2D6 (Homo sapiens) (P10635 whole entry, looked up): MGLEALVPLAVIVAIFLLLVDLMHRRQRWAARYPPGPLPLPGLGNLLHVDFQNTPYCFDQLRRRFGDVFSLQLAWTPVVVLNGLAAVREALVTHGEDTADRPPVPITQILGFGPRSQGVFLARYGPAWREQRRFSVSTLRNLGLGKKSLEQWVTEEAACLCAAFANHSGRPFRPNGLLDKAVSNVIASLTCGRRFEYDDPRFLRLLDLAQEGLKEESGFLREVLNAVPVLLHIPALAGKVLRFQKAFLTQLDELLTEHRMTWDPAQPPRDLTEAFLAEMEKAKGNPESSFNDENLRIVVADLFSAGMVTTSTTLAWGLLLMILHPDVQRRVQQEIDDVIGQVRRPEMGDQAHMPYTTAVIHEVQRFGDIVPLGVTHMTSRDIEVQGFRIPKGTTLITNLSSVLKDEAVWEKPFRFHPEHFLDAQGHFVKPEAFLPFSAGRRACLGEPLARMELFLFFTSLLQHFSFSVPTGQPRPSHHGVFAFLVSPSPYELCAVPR
How it was run: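 CYP2D6 activity was followed as luminescence from its luciferin product after a 1 h NADPH-driven reaction at room temperature. Enzyme-substrate mix and compound were pre-incubated for 10 min, and the signal was read 20 min after adding detection reagent.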

[7] = biological target: Cytochrome P450 2C19 (Homo sapiens) (UniProt P33261); assay: Cytochrome P450 Family 2 Subfamily C Member 19 (CYP2C19) small molecule antagonists: luciferase reporter qHTS assay (AID 1671197); further: nearly all actives have a fitted effect of over 65% in size; further: potency means the concentration at half of the fitted maximal effect
Sequence of Cytochrome P450 2C19 (Homo sapiens) (P33261 whole entry, looked up): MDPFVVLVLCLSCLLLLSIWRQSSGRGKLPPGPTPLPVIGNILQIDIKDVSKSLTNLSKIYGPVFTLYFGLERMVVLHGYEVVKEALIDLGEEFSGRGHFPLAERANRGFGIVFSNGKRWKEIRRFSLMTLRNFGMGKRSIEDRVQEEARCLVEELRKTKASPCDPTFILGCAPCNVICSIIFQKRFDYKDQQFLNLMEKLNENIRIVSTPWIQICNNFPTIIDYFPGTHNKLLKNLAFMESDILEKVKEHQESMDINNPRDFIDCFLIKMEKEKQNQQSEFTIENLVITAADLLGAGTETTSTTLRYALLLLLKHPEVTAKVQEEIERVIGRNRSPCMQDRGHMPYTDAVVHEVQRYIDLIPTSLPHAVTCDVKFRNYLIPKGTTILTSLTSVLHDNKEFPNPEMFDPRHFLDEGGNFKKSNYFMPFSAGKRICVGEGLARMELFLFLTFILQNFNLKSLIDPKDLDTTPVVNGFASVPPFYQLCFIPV
How it was run: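 CYP2C19 P450-Glo, 1536-well qHTS. Cpd + enzyme/proluciferin substrate 10 min RT; + NADPH regen, 37C 1 h; stop with luciferin detection reagent, 20 min RT, luminescence (RLU). Pos ctrl ketoconazole.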

[8] = biological target: Cytochrome P450 1A2 (Homo sapiens) (UniProt P05177); assay: Cytochrome P450 Family 1 Subfamily A Member 2 (CYP1A2) small molecule antagonists: luciferase reporter qHTS assay (AID 1671199); further: nearly all actives have a fitted effect of over 50% in size; further: potency means the concentration at half of the fitted maximal effect
Sequence of Cytochrome P450 1A2 (Homo sapiens) (P05177 whole entry, looked up): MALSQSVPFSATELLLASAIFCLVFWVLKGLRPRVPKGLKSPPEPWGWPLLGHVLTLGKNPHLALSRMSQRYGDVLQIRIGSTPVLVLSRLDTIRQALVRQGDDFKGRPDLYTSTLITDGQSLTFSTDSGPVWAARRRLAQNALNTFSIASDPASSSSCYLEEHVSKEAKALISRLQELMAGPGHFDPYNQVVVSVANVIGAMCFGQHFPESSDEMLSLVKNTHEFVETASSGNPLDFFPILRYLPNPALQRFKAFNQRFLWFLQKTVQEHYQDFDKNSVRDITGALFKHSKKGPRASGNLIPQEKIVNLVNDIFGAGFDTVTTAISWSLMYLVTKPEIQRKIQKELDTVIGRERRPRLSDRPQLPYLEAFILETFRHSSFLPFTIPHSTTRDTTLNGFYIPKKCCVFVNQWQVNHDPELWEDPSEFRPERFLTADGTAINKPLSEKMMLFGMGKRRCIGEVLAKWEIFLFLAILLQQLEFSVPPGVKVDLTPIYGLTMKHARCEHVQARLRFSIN
How it was run: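 Luminescence from luciferin formed by CYP1A2 from a proluciferin substrate, read 20 min after detection reagent. Compound was pre-incubated 10 min with enzyme-substrate, and reaction started with NADPH regeneration solution for 1 h at room temperature; furafylline control.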

[9] = biological target: Voltage-gated inwardly rectifying potassium channel KCNH2 (Homo sapiens) (UniProt Q12809); assay: Human Ether-a-go-go-Related Gene (hERG) channel small molecule antagonists: fluorescence cell-based qHTS assay (AID 1671200); further: nearly all actives have a fitted effect of over 50% in size; further: potency means the concentration at half of the fitted maximal effect
Sequence of Voltage-gated inwardly rectifying potassium channel KCNH2 (Homo sapiens) (Q12809 whole entry, looked up): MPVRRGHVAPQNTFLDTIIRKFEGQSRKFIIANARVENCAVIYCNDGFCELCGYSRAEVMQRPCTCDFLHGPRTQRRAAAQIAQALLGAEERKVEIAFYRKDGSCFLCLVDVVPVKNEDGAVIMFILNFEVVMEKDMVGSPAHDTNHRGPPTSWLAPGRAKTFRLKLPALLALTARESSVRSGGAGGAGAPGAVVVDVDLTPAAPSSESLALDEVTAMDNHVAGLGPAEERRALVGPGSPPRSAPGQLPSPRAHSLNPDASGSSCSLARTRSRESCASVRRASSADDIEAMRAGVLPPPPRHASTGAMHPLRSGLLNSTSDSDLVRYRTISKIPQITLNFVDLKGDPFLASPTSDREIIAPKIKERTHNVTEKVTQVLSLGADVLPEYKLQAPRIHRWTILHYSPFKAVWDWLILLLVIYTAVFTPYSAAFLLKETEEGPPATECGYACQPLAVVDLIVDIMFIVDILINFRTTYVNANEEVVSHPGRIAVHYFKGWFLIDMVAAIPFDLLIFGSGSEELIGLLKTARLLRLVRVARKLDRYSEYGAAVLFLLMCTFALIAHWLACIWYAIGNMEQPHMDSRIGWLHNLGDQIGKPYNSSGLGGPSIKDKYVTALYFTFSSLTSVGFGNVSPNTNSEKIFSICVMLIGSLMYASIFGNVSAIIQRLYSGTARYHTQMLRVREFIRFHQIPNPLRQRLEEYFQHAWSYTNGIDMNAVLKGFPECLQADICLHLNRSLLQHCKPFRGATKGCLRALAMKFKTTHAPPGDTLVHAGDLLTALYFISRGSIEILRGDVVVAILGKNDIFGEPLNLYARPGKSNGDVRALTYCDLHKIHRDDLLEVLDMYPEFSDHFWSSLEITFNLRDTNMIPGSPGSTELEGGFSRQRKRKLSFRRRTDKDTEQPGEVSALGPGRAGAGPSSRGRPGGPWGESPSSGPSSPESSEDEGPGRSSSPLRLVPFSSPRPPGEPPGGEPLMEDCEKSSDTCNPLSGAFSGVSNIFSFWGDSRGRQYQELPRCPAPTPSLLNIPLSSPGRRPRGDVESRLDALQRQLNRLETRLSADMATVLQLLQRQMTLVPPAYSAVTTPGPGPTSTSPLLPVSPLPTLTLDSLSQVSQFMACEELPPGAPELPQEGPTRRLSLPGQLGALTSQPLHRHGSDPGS
How it was run: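 Thallium served as the potassium surrogate; its influx into dye-loaded U2OS cells carrying the channel was measured by fluorescence over 2 min.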

[10] = biological target: Cytochrome P450 2C9 (Homo sapiens) (UniProt P11712); assay: Cytochrome P450 Family 2 Subfamily C Member 9 (CYP2C9) small molecule antagonists: luciferase reporter qHTS assay (AID 1671198); further: nearly all actives have a fitted effect of over 50% in size; further: potency means the concentration at half of the fitted maximal effect
Sequence of Cytochrome P450 2C9 (Homo sapiens) (P11712 whole entry, looked up): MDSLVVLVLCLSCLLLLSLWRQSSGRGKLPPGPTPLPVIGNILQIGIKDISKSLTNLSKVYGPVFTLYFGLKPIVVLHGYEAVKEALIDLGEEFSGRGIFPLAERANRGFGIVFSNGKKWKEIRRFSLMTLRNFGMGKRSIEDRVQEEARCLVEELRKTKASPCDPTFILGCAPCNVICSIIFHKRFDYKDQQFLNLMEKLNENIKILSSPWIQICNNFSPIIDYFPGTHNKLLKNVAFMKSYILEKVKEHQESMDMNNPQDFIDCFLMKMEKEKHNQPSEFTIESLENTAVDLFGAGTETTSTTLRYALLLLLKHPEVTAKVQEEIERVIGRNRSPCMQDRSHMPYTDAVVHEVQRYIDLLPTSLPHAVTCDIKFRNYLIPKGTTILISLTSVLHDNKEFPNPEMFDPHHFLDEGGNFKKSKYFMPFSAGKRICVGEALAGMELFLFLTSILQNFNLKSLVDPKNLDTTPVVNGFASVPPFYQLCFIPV
How it was run: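 Enzyme-substrate mix preincubated with compound 10 min at room temperature; reaction started with NADPH regeneration solution, 1 h 37C. Luminescent luciferin product read after 20 min detection reagent.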

[11] = biological target: Cytochrome P450 3A4 (Homo sapiens) (UniProt P08684); assay: Cytochrome P450 Family 3 Subfamily A Member 4 (CYP3A4) small molecule antagonists: luciferase reporter qHTS assay (AID 1671201); further: nearly all actives have a fitted effect of over 50% in size; further: potency means the concentration at half of the fitted maximal effect
Sequence of Cytochrome P450 3A4 (Homo sapiens) (P08684 whole entry, looked up): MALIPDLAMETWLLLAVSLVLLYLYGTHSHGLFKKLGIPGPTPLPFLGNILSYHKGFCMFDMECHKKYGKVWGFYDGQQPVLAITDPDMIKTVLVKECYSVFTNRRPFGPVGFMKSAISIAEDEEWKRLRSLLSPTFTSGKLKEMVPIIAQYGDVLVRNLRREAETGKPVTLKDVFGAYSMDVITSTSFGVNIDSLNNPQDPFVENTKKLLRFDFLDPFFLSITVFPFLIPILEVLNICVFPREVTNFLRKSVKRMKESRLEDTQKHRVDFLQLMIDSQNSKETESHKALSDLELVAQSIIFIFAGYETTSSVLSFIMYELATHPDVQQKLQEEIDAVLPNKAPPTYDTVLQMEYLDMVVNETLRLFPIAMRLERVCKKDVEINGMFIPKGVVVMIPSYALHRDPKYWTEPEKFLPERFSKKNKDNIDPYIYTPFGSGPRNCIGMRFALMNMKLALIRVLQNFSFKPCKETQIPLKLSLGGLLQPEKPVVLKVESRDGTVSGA
How it was run: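 Relative luminescence units after 20 min with luciferin detection reagent served as read-out. Beforehand, CYP3A4 turned over a proluciferin substrate for 1 h at room temperature with NADPH regeneration, following 10 min compound preincubation.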

[12] = biological target: Nuclear receptor subfamily 1 group I member 2 (Rattus norvegicus) (UniProt Q9R1A7); assay: Rat pregnane X receptor (rPXR) activation by small molecules, qHTS assay (AID 1346983); conditions: rPXR luciferase reporter cells, One-Glo luminescence, 24 h; max activation: stronger effect = higher value; further: nearly all actives have a fitted effect of over 20% in size
Sequence of Nuclear receptor subfamily 1 group I member 2 (Rattus norvegicus) (Q9R1A7 whole entry, looked up): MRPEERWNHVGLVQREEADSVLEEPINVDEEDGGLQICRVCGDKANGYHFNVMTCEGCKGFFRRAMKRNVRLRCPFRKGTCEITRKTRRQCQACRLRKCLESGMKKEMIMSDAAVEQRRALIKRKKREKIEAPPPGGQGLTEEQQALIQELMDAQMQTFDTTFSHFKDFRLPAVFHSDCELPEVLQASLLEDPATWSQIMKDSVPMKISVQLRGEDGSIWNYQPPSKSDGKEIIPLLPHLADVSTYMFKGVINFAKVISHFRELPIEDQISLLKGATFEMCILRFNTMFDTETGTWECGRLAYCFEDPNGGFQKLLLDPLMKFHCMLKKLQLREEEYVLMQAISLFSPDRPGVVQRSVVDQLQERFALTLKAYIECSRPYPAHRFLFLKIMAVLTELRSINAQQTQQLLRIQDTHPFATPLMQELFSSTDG
How it was run: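 Luminescent readout (One-Glo luciferase, 30 min room temperature) followed 24 hr compound treatment at 37 C of rPXR cells plated 2,000 per well and preincubated 5hr; qHTS format with compounds delivered in DMSO.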

[13] = biological target: Nuclear receptor subfamily 1 group I member 2 (Homo sapiens) (UniProt O75469); assay: CYP3A4 induction through human pregnane X receptor (PXR) by small molecules, qHTS assay (AID 1346984); further: potency means the concentration at half of the fitted maximal effect; nearly all actives have a fitted effect of over 40% in size
How it was run: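 Read-out is luminescence after One-Glo addition, following a 3 hr, 37C incubation with Luciferin-IPA CYP3A4 substrate (3uM final). Before that, compounds were on DPX-2 cells (HepG2 co-transfected with PXR element plus CYP3A4-promoter luciferase) for 24 hr at 37C.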

[14] = biological target: Nuclear receptor subfamily 1 group I member 2 (Homo sapiens) (UniProt O75469); assay: Human pregnane X receptor (PXR) activation by small molecules, qHTS assay (AID 1346985); further: nearly all actives have a fitted effect of over 40% in size
How it was run: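 DPX-2 cells (HepG2 co-transfected with a PXR response element and a CYP3A4-promoter luciferase construct) were seeded at 2,000 per well, rested 5 hr at 37C, then exposed to DMSO-dissolved compounds for 24 hr. Activation was read as luciferase luminescence.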

Q: Which Potency [1] does the source give for `CN1CCC[C@H]1c1cccnc1` here?
A: inactive

Q: And the Potency [2]?
A: inactive

Q: What about the Potency [3] of the same compound?
A: inactive

Q: And the Potency [4]?
A: inactive

Q: And the Potency [5]?
A: inactive

Q: And the Potency [6]?
A: 35.3 µM (active) and inactive

Q: And the Potency [7]?
A: inactive

Q: What about the Potency [8] of the same compound?
A: inactive

Q: And the Potency [9]?
A: inactive

Q: Which results are given for `C=C(C)C(=O)OCC(C)O` (centres undefined)?
A: Potency [1]: inactive; Potency [2]: inactive; Potency [3]: inactive; Potency [4]: inactive; Potency [5]: inactive; Potency [6]: inactive; Potency [7]: inactive; Potency [10]: inactive; Potency [8]: inactive; Potency [9]: inactive; Potency [11]: inactive

Q: Which results are given for `CCCCOC(=O)c1ccc(O)cc1`?
A: Potency [1]: inactive; Potency [2]: 31 µM (active) and inactive; Potency [3]: inactive; Potency [4]: inactive; Potency [5]: 69.4 µM (active) and inactive; Potency [6]: inactive; Potency [7]: 28.6 µM (active) and 35.6 µM (active) and 15.5 µM (active); Potency [10]: 32.1 µM (active) and 28.3 µM (active) and 17.4 µM (active); Potency [8]: 4.54 µM (active) and 6.33 µM (active) and 4.36 µM (active); Potency [9]: inactive; Potency [11]: inactive

Q: Which results are given for `F[B-](F)(F)F`?
A: Potency [1]: inactive; Potency [2]: inactive; Potency [3]: inactive; Potency [4]: inactive; Potency [5]: inactive; Potency [6]: inactive; Potency [7]: 73.9 µM (active) and inactive and 79.6 µM (active); Potency [10]: inactive; Potency [8]: inactive and 40.5 µM (active); Potency [9]: inactive; Potency [11]: inactive and 40.5 µM (active)

Q: Which Potency [1] does the source give for `Cn1c(=O)c2c(ncn2C)n(C)c1=O` here?
A: inactive

Q: What about the Potency [2] of the same compound?
A: 61.9 µM (active) and inactive

Q: What about the Potency [3] of the same compound?
A: inactive

Q: What about the Potency [4] of the same compound?
A: 61.9 µM (active) and inactive

Q: And the Potency [9]?
A: inactive

Q: Which results are given for `CCCCC1(COC(=O)CCC(=O)O)C(=O)N(c2ccccc2)N(c2ccccc2)C1=O`?
A: Potency [1]: inactive; Potency [2]: inactive; Potency [3]: inactive; Potency [4]: inactive; Potency [9]: inactive

Q: Which Potency [2] does the source give for `COc1ccc(OC(F)(F)F)cc1CN[C@H]1CCCN[C@H]1c1ccccc1` here?
A: 61.1 µM (active)

Q: And the Potency [3]?
A: inactive

Q: And the Potency [5]?
A: 4.86 µM (active)

Q: What about the Potency [7] of the same compound?
A: 79.6 µM (active)

Q: And the Potency [11]?
A: 1.78 µM (active)

Q: For `NC(=O)n1c(O)c(C(=O)c2cccs2)c2cc(Cl)ccc21`, which Potency [1] is on record?
A: inactive

Q: What about the Potency [3] of the same compound?
A: inactive

Q: And the max activation [12]?
A: 4.95% (inactive)

Q: And the Potency [13]?
A: 28.2 µM (active)

Q: And the Potency [6]?
A: inactive

Q: And the Potency [10]?
A: 12.3 µM (active)

Q: And the Potency [8]?
A: 15.5 µM (active)

Q: And the Potency [9]?
A: inactive

Q: For `Oc1ccccc1`, which Potency [1] is on record?
A: inactive

Q: What about the Potency [2] of the same compound?
A: inactive

Q: And the Potency [3]?
A: inactive

Q: What about the Potency [4] of the same compound?
A: inactive

Q: What about the Potency [9] of the same compound?
A: inactive

Q: For `COc1cccc(O)c1O`, which Potency [1] is on record?
A: inactive

Q: And the Potency [2]?
A: 63.5 µM (active)

Q: And the Potency [3]?
A: inactive

Q: And the Potency [5]?
A: 25.3 µM (active)

Q: And the Potency [7]?
A: 58.6 µM (active)

Q: What about the Potency [10] of the same compound?
A: inactive

Q: What about the Potency [9] of the same compound?
A: inactive

Q: And the Potency [11]?
A: inactive

Q: For `CCCC[P+](CCCC)(CCCC)CCCC`, which Potency [1] is on record?
A: inactive

Q: What about the Potency [2] of the same compound?
A: inactive

Q: What about the Potency [3] of the same compound?
A: inactive

Q: And the Potency [4]?
A: inactive

Q: And the Potency [9]?
A: 21.8 µM (active) and 22.3 µM (active) and 12.3 µM (active)

Q: With `Cc1ccc(S(=O)(=O)O)cc1` as the compound, how does the Potency [1] read?
A: inactive

Q: And the Potency [2]?
A: inactive

Q: What about the Potency [3] of the same compound?
A: inactive

Q: And the Potency [4]?
A: inactive

Q: And the Potency [9]?
A: inactive

Q: What does the source list for `CC(=O)CC(c1ccccc1)c1c(O)c2ccccc2oc1=O` (centres undefined)?
A: Potency [2]: 68.9 µM (active) and inactive; Potency [3]: inactive; Potency [4]: inactive; max activation [12]: -3.82% (inactive); Potency [9]: inactive

Q: What does the source list for `CCCCNC(=O)NS(=O)(=O)c1ccc(C)cc1`?
A: Potency [1]: inactive; Potency [2]: inactive; Potency [3]: inactive; Potency [4]: inactive; Potency [9]: inactive

Q: What does the source list for `CC(C)NCC(O)c1ccc(O)c(O)c1` (centres undefined)?
A: Potency [1]: inactive; Potency [2]: inactive; Potency [3]: inactive; Potency [4]: inactive; Potency [9]: inactive

Q: With `O=c1[nH]cc(F)c(=O)[nH]1` as the compound, how does the Potency [1] read?
A: inactive

Q: And the Potency [3]?
A: inactive

Q: And the Potency [4]?
A: inactive

Q: What about the Potency [5] of the same compound?
A: 31.8 µM (active) and 24.9 µM (active) and inactive

Q: And the Potency [6]?
A: inactive and 34.7 µM (active)

Q: What about the Potency [7] of the same compound?
A: 20.8 µM (active) and inactive

Q: And the Potency [10]?
A: inactive

Q: And the Potency [8]?
A: 32.9 µM (active) and inactive

Q: What about the Potency [9] of the same compound?
A: inactive

Q: And the Potency [11]?
A: inactive

Q: Which results are given for `CN1[C@@H]2CC(OC(=O)[C@H](CO)c3ccccc3)C[C@H]1[C@@H]1O[C@@H]12` (some centres undefined)?
A: Potency [2]: inactive; Potency [3]: inactive; Potency [4]: inactive; Potency [5]: inactive; max activation [12]: 6.06% (inactive) and -0.026% (inactive); outcome [14]: inactive
